Screens as filed in PubChem BioAssay.
Giardia FBPA inh: blocks Giardia fructose-bisphosphate aldolase activity; A8B2U2; purified Giardia FBPA; Potency, µM (top dose mostly 59.6 µM), for inactives: at the top dose activity, negative = inhibition, actives largely listed as inhibitors; hit rate 0.71% among 290,000; further: potency means the concentration at half of the fitted maximal effect; on the % scale 0 is the no-effect control and ±100 the full control effect; nearly all actives have a fitted effect of over 55% in size
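Giardia FBPA (40 nM reagent) was preincubated 10 min at RT with compound (up to 57.5 uM final), then substrate plus GAPDH/TPI/NAD/arsenate coupling system with diaphorase/resazurin was added; resorufin fluorescence (525/598 nm) was read after 20 min.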
CHX counter: affects cycloheximide protein synthesis inhibition readout, counter-screen. hit rate 12% among 300,000. max response, %. cell reporter, cycloheximide protein synthesis inhibition counterscreen; in the data active means max response mostly above about 13%, no sharp cut-off; inactive means mostly below about 14%; further: read at 38.3 µM for the half of the compounds with a filed dose; 0% is about no effect
LmPK inhibitor: LmPK (Leishmania mexicana) enzyme inhibition; Q27686; purified LmPK, Kinase-Glo ATP luminescence, 1 h; Potency, µM (titrated, usually from 57.5 µM), for inactives: top-dose activity change, negative = inhibition, hits mostly inhibitors; hit rate 0.37% among 290,000; AID 1721; further: potency means the concentration at half of the fitted maximal effect; on the % scale 0 is the no-effect control and ±100 the full control effect
Target sequence (Q27686 whole entry, looked up): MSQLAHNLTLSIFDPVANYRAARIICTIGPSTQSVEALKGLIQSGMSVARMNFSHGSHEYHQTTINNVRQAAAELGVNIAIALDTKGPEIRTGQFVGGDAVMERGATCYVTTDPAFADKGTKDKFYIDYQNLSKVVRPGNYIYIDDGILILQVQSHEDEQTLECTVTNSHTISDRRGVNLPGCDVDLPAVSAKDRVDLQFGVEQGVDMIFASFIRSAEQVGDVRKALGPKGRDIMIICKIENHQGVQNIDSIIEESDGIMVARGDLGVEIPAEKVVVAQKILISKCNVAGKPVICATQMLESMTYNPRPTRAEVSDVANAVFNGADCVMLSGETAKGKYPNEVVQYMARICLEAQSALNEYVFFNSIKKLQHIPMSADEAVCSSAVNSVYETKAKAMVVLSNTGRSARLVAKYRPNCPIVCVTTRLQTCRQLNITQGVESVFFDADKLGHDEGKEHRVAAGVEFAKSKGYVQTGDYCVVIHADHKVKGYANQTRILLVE
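In 50 mM imidazole pH 7.2 with 7 mM MgCl2, LmPK (0.1 nM) turned over PEP (0.5 mM) and ADP (0.1 mM) for 1 h at room temperature. Luciferase read-out of ATP.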
Shiga inhibitor: inhibitors of Shiga toxin in Vero cells. Vero cells, Shiga toxin protein synthesis inhibition reporter. inhibition, % at 38.7 µM. hit rate 9.2% among 290,000. AID 2315; in the data active means inhibition mostly above about 28%, no sharp cut-off; inactive means mostly below about 43%; further: 0% is about no effect
NS1 function inh: blocks influenza NS1 protein function. Potency, µM (highest dose often 46.1 µM), without a hit: at the highest dose activity, positive = more growth. hit rate 0.4% among 270,000. AID 2326; calls by dose curve; further: potency means the concentration at half of the fitted maximal effect; actives are rising curves; nearly all actives have a fitted effect of over 50% in size
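Read-out: OD600 growth recovery of NS1-expressing budding yeast. Cells grown overnight at 30C in -URA glucose medium, washed, resuspended and diluted 1:100 in 2% galactose assay medium, pH 6.0. Same strain lacking NS1 served as positive control.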
Active calls of the source: *; ? = inconclusive; . = not tested or not shown; [ ] = another dose, or the depositor's remark. An excerpt weighted towards active compounds, which were near 14% of everything screened. Unless noted, the call rests on the fitted dose curve; in most records, active means well fitted curve in the direction sought with a large enough effect; inconclusive means small, poorly fitted or top-dose-only effect, or another doubt; inactive means no such curve, though single readings can be large; an effect the other way counts as inactive or inconclusive.

SMILES	Giardia FBPA inh	CHX counter	LmPK inhibitor	Shiga inhibitor	NS1 function inh
O=[N+]([O-])c1ccc(C2CN=C(Nc3ccccc3)S2)cc1 (configuration not stated)	2%	57*	4%	77*	.
Cc1ccc(NC(=O)c2cc3cccc([N+](=O)[O-])c3[nH]2)cc1	-1%	46*	-2%	84*	-6%
CCCCOc1ccc(-c2nnc(N)s2)cc1	3%	21*	-7%	22	0%
COc1cc(C)ccc1OCc1cc(C(=O)NC(C)Cn2cncn2)no1 (configuration not stated)	5%	65*	-8%	81*	-5%
O=C(NC1CCCCC1)c1cc2ccccc2cc1O	?	24*	1%	34*	-8%
Cc1ccnc(NC(=S)NC(=O)/C=C/c2ccco2)c1	?	70*	4%	138*	-13%
Cc1ccc(S(=O)(=O)NCc2ccccc2)cc1C(=O)N1CCCCC1	.	1	-2%	-3	-4%
O=S(=O)(NCCNc1ncc(C(F)(F)F)cc1Cl)C(F)(F)F	-4%	27	4%	57*	-90%
Cc1noc2ncnc(Oc3ccc(Cl)cc3Cl)c12	2%	-3	2%	-6	-4%
[ClH+][Cu][ClH+].[Cu].[OH2+]c1ccc2ccccc2c1CN1CCCCC1.[OH2+]c1ccc2ccccc2c1CN1CCCCC1	.	.	.	.	0%
COc1ccc(C)cc1NC(=O)CCNC(=O)Cn1cnc2ccccc2c1=O	13%	-1	0%	0	-16%
COc1ccc(CNC(=O)C2CC(c3cccc(OC)c3)=NO2)cc1 (configuration not stated)	-4%	3	1%	8	-31%
CC(=O)c1sc(NC(=O)c2ccc3c(c2)OCO3)nc1C	.	43*	-13%	82*	-7%
N#C/C(=C\c1ccc([N+](=O)[O-])cc1)C(=O)Nc1ccccc1O	-11%	31*	-3%	40	-14%
COc1ccc(-n2cc(CN(C)CCO)c(-c3cccc(F)c3)n2)cc1	-4%	54*	1%	107*	3%
COC1=CC(=O)C=C(OC)C1=O	7.1µM*	.	.	.	.
O=C(N/N=C\c1c(O)ccc2ccccc12)c1ccc(O)cc1	12%	2	0%	12	6%
COc1ccc2oc(=O)c(C(=O)Nc3ccccc3O)cc2c1	-2%	36*	-20%	46	-8%
CC(C)(C)c1cc[n+](C2=C([O-])c3ccccc3C(=O)/C2=N\S(=O)(=O)c2cccs2)cc1	?	41*	1%	73*	-6%
CN(CC(=O)Nc1ccc2c(c1)OCO2)S(=O)(=O)c1cccs1	-2%	47*	2%	67*	-2%
Cc1ccccc1OCCCn1c(CO)nc2ccccc21	-12%	18*	2%	71*	.
O=C(NC(=O)N1CCCc2ccccc21)c1ccccc1	3%	8	-8%	-2	.
CC(=O)Nc1ccc2c(c1)nc(C)n2Cc1ccccc1	-3%	-4	-2%	.	14%
O=C(CSc1nc2ccc(Nc3nc(N4CCOCC4)nc(N4CCOCC4)n3)cc2s1)Nc1ccccc1F	.	1	-7%	-2	12%
Cn1ccnc1SCc1nc2c(cnn2-c2ccccc2)c(=O)[nH]1	-6%	-2	-5%	-7	-8%
SMILES	Giardia FBPA inh	CHX counter	LmPK inhibitor	Shiga inhibitor	NS1 function inh
COc1ccc(C#CC2C=CC(Oc3cc(C)cc(C)c3)C(CO)O2)cc1 (configuration not stated)	0%[12.9 µM]	.	.	.	.
COc1cccc([C@@H]2Oc3ccc(Br)cc3C[C@H]2OC(=O)N[C@H]2CCCc3ccccc32)c1	-7%	.	.	.	.
COc1ccc(C2c3ccc(O)cc3Oc3ncn4nc(-c5cccnc5)nc4c32)cc1OC (configuration not stated)	3%	9	6%	-7	7%
N#Cc1ccc(CN2CCCC3(CCN(C(=O)c4cc(C(F)(F)F)cc(C(F)(F)F)c4)CC3)C2)cc1	-6%	.	.	.	.
Cc1nc2ccc(NC(=O)c3ccccc3)cc2s1	-3%	30*	-3%	108*	-61%
Cn1cccc1C(=O)NCCc1ccccc1	-12%	23*	?	51*	-7%
CN(C)CCN(C(=O)c1ccc(S(=O)(=O)N2CCc3ccccc32)cc1)c1nc2ccc(F)cc2s1	.	16	-2%	79*	13%
CCCCn1cnc2c(cnn2-c2ccc(F)cc2)c1=O	2%	27*	-2%	120*	-1%
NC(=O)N/N=C/c1ccc2cccc(OCc3ccccc3)c2n1	-7%	2	-1%	20	-10%
N#Cc1ccc(COc2cccc3cccnc23)cc1	-4%	25*	0%	36*	1%
COC(=O)c1c(C)[nH]c(C=Nc2ccc(OC)cc2)c1C	-19%	-3	5%	-4	1%
CCS(=O)(=O)n1nc(-c2ccccc2)nc1N	7%	-2	-4%	-2	3%
O=C(Nc1ccc(N2CCOCC2)cc1)c1nc2ccccc2s1	-4%	54*	-7%	91*	4%
COc1ccc(C(=O)Nc2ccccc2C(=O)Nc2ccccc2C(=O)O)cc1	2%	29*	2%	.	-70%
COc1cccc(-c2nnc(SCC(=O)N(C(C)C)C(C)C)o2)c1	8%	20	4%	56*	-39%
CCOC(=O)C1CCN(C(=O)c2cc3cc(Cl)ccc3[nH]2)CC1	-3%	23*	-4%	49*	2%
C[C@H](CN(C)C)C(C#N)(c1ccccc1)c1ccccc1	.	.	.	.	-5%
COc1ccc(SN=C2C(C)=CC(=O)C=C2C)cc1	4%	-2	2%	-5	.
CSc1cccc(NC(=O)C2CC(=O)N(Cc3ccccc3)C2)c1 (configuration not stated)	9%	7	-4%	6	0%
NC(=S)Nc1cccc2cc3ccccc3cc12	-10%	43*	-2%	78*	-218%
COC(=O)N/N=C/c1cn(Cc2ccc(F)cc2)c2ccccc12	-8%	8	-4%	7	5%
Cc1ccc(C#N)c(SCc2ccccc2F)n1	3%	7	8%	21	-8%
CCOC(=O)c1c(C)[nH]c(C=Nc2ccccc2)c1O	?	16	1%	1	4%
COc1ccc(/C(C)=N/NC(=O)CNC(=O)c2cccs2)cc1OC	7%	15	5%	56	.
S=C(NCc1ccccc1)Nc1ccc2ccccc2c1	.	76*	-1%	102*	14%
